Molecular target: T1, ETS1 (UniProt P14921)
T1 sequence: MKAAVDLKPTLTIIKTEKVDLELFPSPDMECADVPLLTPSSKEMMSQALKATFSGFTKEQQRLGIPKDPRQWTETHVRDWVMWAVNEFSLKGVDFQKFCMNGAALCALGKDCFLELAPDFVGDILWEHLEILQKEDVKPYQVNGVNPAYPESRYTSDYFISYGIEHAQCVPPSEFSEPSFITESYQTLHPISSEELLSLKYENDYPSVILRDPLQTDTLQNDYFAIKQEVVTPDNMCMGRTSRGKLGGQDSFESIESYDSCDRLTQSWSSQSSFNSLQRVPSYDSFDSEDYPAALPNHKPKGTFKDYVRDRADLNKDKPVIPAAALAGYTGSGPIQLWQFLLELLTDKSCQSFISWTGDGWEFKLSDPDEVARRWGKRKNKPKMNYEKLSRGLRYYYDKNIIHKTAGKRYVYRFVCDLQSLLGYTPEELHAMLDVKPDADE
Assay: ETS1 binding intensity (PBM fluorescence), ETS1 alone (arbitrary fluorescence units); higher = stronger binding
Details: ETS1 concentration 1 nM; RUNX1 concentration 0 nM

Row | Sequence | ETS1 binding intensity
1 | GGGGCGGCTTCCGGCGGCGTGACCTGACCGCAAGAG | 995
2 | CCAGCCACTTCCGCTCGTCCGCCTAATACCGCGCCT | 2130
3 | ACAAAGAAACCTACATCCTAAGCCACAGAATACAGC | 545
4 | CACCGCCGGAGTCCCGGATGTGGTTGCTAGGGCAGC | 5070
5 | GCAGCCCAGCTTCCTGCAGACCAAAACCACAAGCAG | 542
6 | GCTCCCTGGACAGGATGTGGTGCCGAGTAAACAGCT | 4470
7 | AACAAAGAGAGAGGAAGTGGGTTGGGCGGGGGGGGT | 1880
8 | TGCAGTCGTGAAAAAGGAAGTGGTTAAAGTGGATAC | 2880
9 | AGGGACCCGGATGTCTGGTCTGCGGCTGCTCCTCTA | 1460
10 | GCTGATAAAACAGGATGTGGTAAAGAAGCCGGCCAA | 5160
11 | CCCAAGCTACGGAAGTTAAACCTCAAACATGAAATC | 1110
12 | ACCCCGGAAGTGTGGGCGCGGCTGCGGTTTAACCCG | 2640
13 | CCGGTCCGCTCGCCGGAAATGCGGGCTCTCCTGCCG | 8400
14 | CAGAGAGAGGCCACATCCCTGTGGTCACACATACCC | 428
15 | CTCCTTCCTGTGTGTTACTCTTAAAAACCACAGAGG | 519
16 | GAGGGTTGCTGGGGGGAAGTGTGGTAAATCTTTTCC | 458
17 | GCGCCAGTCACCGTTTCCTGTGGTTTGCTGCCCGCC | 1790
18 | GGTTTAACGTTTCCGGTTTGTGGCTAGTTTCTTGTC | 7540
19 | GGTCTCTGCTTCCGGTCCTTGTGGTAGCACCTCTGT | 4510
20 | GGGAACTGGGGAAGGGGATGTGGTAACCAGAACCAC | 543
21 | GGGCCAGAGACGCCGGAAGTGACCGCGCGGTGCGCC | 11700

— the supplement of paper PMC10681739
